“And” between values parts separate entries of the source, which are not always exact repeats. Equal values may be shown once. In all, about 310,000 compounds went through this assay and about 1,000 (0.32%) were called active. No rule for the calls is given here. Only a sample is shown. Measured potencies and affinities stand elsewhere.
assay: PhoP regulon inhibitors, Salmonella typhi PhoP promoter GFP reporter, confirmatory (AID 1850); conditions: fluorescence, 4 h, at 50 µM, hits give high values;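 also: 0% = induced wells with vehicle and 100% = uninduced wells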

For `CCCn1c2ccccc2c2nnc(SCC(=O)Nc3ncccn3)nc21`, which inhibition is on record?
The inhibition was 1.55% (inactive).

Which inhibition does the source give for `CN(C)CCCn1c2c(c(SCC(=O)Nc3nccs3)nc1=O)CCC2` here?
Its inhibition is -3.03% (inactive).

Which inhibition does the source give for `O=C(Nc1cccc(Cl)c1)N1CCN(c2ncccn2)CC1` here?
Its inhibition is 8.55% (inactive).

Which inhibition does the source give for `COc1ccc(CC(=O)NCC(=O)N/N=C/c2ccc(C)o2)cc1` here?
The inhibition was -9.36% (inactive).

With `C=CCNC(=S)NCc1cccnc1` as the molecule, how does the inhibition read?
The inhibition was -7.66% (inactive).

With `O=C(NNC(=O)C1CCCCC1)c1ccc(Br)cc1` as the molecule, how does the inhibition read?
Its inhibition is -2.98% (inactive).

Which inhibition does the source give for `C/C(=N\NC(=O)c1ccccn1)c1ccc(Cl)cc1` here?
The inhibition was 0.75% (inactive).

With `C/C(=N\NC(=O)c1cc(Br)ccc1O)c1ccccn1` as the molecule, how does the inhibition read?
The inhibition was 1.41% (inactive).

With `C/C(=N\NC(=O)c1ccc(Cl)c(Cl)c1)c1ccccn1` as the molecule, how does the inhibition read?
Its inhibition is 3.95% (inactive).

With `C/C(=N\NC(=O)c1ccc(F)cc1)c1ccccn1` as the molecule, how does the inhibition read?
Its inhibition is -3.7% (inactive).

Which inhibition does the source give for `COc1ccc(CCN2CC(C(=O)NCCc3ccccc3C)CCC2=O)cc1` (stereo not given) here?
The inhibition was 0.24% (inactive).

With `Oc1c(C=NCc2ccc(F)cc2)[nH]c2ccc(Br)c(Cl)c12` as the molecule, how does the inhibition read?
The inhibition was -22.5% (inactive).

For `CN(/N=C/c1cc(Br)cc(Br)c1O)c1ccccc1`, which inhibition is on record?
The inhibition was 2.46% (inactive).

With `Oc1cccc(C=NCc2ccccc2)c1` as the molecule, how does the inhibition read?
The inhibition was -11.2% (inactive).

Which inhibition does the source give for `Oc1cccc(/C=N/N=C/c2cccc(O)c2O)c1O` here?
The inhibition was 21.8% (inactive).

Which inhibition does the source give for `O/N=C/c1cc(Br)ccc1OCc1ccc(F)cc1` here?
The inhibition was 3.46% (inactive).

For `Oc1c(Br)cc(Br)cc1/C=N/N1CCN(Cc2ccccc2)CC1`, which inhibition is on record?
The inhibition was -8.57% (inactive).

For `COc1cc(Br)cc(/C=N/NC(=O)Cc2ccccc2)c1O`, which inhibition is on record?
The inhibition was 5.08% (inactive).

For `O=C(Cc1ccccc1)N/N=C/c1cc(Br)cc(Br)c1O`, which inhibition is on record?
The inhibition was 6.54% (inactive).

With `CCN(CC)CC(C)CNC(=O)CC(C(=O)N1CCc2ccccc21)n1ccnc1` (stereo not given) as the molecule, how does the inhibition read?
The inhibition was -1.96% (inactive).

Which inhibition does the source give for `CC1(C)C2(C#N)C(N)=NC3(OCCO3)C12C#N` (stereo not given) here?
The inhibition was 4.42% (inactive).

For `Cc1ccc(S(=O)(=O)N(C)c2ccc(N)cc2)cc1`, which inhibition is on record?
Its inhibition is 8.98% (inactive).

Which inhibition does the source give for `Cc1ccc2nc(SCc3nc4cc(Cl)ccc4c(=O)[nH]3)[nH]c2c1` here?
Its inhibition is -3.53% (inactive).

Which inhibition does the source give for `COc1cccc(C2C(=O)N(C3CCCCC3)CC(=O)N2Cc2ccc(F)cc2)c1` (stereo not given) here?
Its inhibition is -2.24% (inactive).

With `OCCN1CCN(CC/C=C2/c3ccccc3Sc3ccc(C(F)(F)F)cc32)CC1` as the molecule, how does the inhibition read?
Its inhibition is -0.41% (inactive).

With `CC[N+](C)(C)CC/C=C1/c2ccccc2Sc2ccc(Cl)cc21` as the molecule, how does the inhibition read?
Its inhibition is 5.02% (inactive).

With `CN1CCN(CC/C=C2/c3ccccc3Sc3ccc(S(=O)(=O)N(C)C)cc32)CC1` as the molecule, how does the inhibition read?
Its inhibition is 3.38% (inactive).

Which inhibition does the source give for `CN1CCN(CCC=C2c3ccccc3Sc3ccc(S(=O)(=O)N(C)C)cc32)CC1` here?
The inhibition was -2.21% (inactive).

Which inhibition does the source give for `OCCN1CCN(CC/C=C2/c3ccccc3Sc3ccc(Cl)cc32)CC1` here?
Its inhibition is 5.06% (inactive).

For `C[N+](C)(C)CC/C=C1/c2ccccc2CSc2ccccc21`, which inhibition is on record?
Its inhibition is -7.79% (inactive).

Which inhibition does the source give for `O=C1[C@@H]2Cc3c([nH]c4ccccc34)C(c3ccc(Cl)cc3)N2C(=O)CN1CCO` (stereo not given in full) here?
Its inhibition is 3.36% (inactive).

With `CC(=O)NC(=S)Nc1ccccc1N1CCCCC1` as the molecule, how does the inhibition read?
The inhibition was -7.09% (inactive).

Which inhibition does the source give for `COc1ccc(-c2nnc(-c3ccccc3O)o2)cc1` here?
Its inhibition is 3.32% (inactive).

Which inhibition does the source give for `CCC(C(=O)N1CCCCCC1)n1nc(C)n2c(cc3occc32)c1=O` (stereo not given) here?
The inhibition was -32.5% (inactive).

For `CS(=O)(=O)N(CC(=O)Nc1ccccc1C(=O)NCc1ccco1)c1ccc2c(c1)OCCO2`, which inhibition is on record?
Its inhibition is -8.68% (inactive).

Which inhibition does the source give for `Cc1c(C(=O)N2CCOCC2)sc2ncn(CC(=O)N3CCC(C)CC3)c(=O)c12` here?
The inhibition was 0.7% (inactive).

Which inhibition does the source give for `Clc1ccc(COC(Cn2ccnc2)c2ccc(Cl)cc2Cl)cc1` (stereo not given) here?
Its inhibition is -0.54% (inactive).

Which inhibition does the source give for `Clc1ccc(COC(Cn2ccnc2)c2ccc(Cl)cc2Cl)c(Cl)c1` (stereo not given) here?
Its inhibition is -1.14% (inactive) and 1.85% (inactive).

Which inhibition does the source give for `Cn1ccsc1=NC(=O)c1ccc(S(=O)(=O)C(F)F)cc1` here?
Its inhibition is 2.31% (inactive).

For `CCOc1ccccc1-c1nc(-c2ccc(NC(=O)Cc3ccccc3OC)cc2)no1`, which inhibition is on record?
Its inhibition is 1.73% (inactive) and -10.4% (inactive).

With `O=C(C[n+]1ccn(-c2ccccc2)c1)c1ccc([N+](=O)[O-])cc1` as the molecule, how does the inhibition read?
The inhibition was 4.4% (inactive).

With `O=C(Cn1c[n+](CC(=O)c2ccc([N+](=O)[O-])cc2)cn1)c1ccc([N+](=O)[O-])cc1` as the molecule, how does the inhibition read?
The inhibition was 7.72% (inactive) and 18.6% (inactive).

Which inhibition does the source give for `O=C(Cn1cc[n+](CC(=O)c2ccccc2)c1)c1ccccc1` here?
The inhibition was 18.8% (inactive).

For `C[n+]1ccn(CC(=O)c2ccc(Cl)cc2)c1`, which inhibition is on record?
The inhibition was -7.58% (inactive).

Which inhibition does the source give for `O=c1c(/C=N\NS(=O)(=O)c2ccccc2)coc2ccc(Cl)cc12` here?
Its inhibition is -7.39% (inactive).

Which inhibition does the source give for `C/C(=C\c1ccccc1)CN1CCN(C(C)C)C(CCO)C1` (stereo not given) here?
Its inhibition is -0.3% (inactive).

Which inhibition does the source give for `CC1=CC(c2ccccc2)n2ncnc2N1` (stereo not given) here?
The inhibition was 3.87% (inactive).

For `COC/C=C/C1=CC2=CC(=O)C(C)(OC(=O)c3cnc4ccccc4n3)C(=O)C2=CN1CCc1ccccn1` (stereo not given), which inhibition is on record?
Its inhibition is 0.66% (inactive).

For `CC(C)c1ccccc1OCC(O)CN(CC(O)COc1cccc2ccccc12)C(C)C` (stereo not given), which inhibition is on record?
The inhibition was -6.27% (inactive).

With `CCN(CCNCC(O)COCc1ccc(Cl)cc1)c1cccc(C)c1` (stereo not given) as the molecule, how does the inhibition read?
Its inhibition is -1.24% (inactive).

Which inhibition does the source give for `Cc1c(Cl)cccc1NC(CC(=O)c1ccccc1)C(=O)OCC(=O)c1cccs1` (stereo not given) here?
Its inhibition is -2.54% (inactive).

For `Cc1ccc(S(=O)(=O)NNc2ccccc2)cc1`, which inhibition is on record?
Its inhibition is 32.1% (inactive).

With `Cc1ccc(S(=O)(=O)NNC2=NS(=O)(=O)c3ccccc32)c(C)c1` as the molecule, how does the inhibition read?
Its inhibition is 0.74% (inactive).

Which inhibition does the source give for `Cc1cccc(NC(=O)Nc2ccc(S(N)(=O)=O)cc2)c1` here?
Its inhibition is -0.31% (inactive).

Which inhibition does the source give for `Cc1ccc(S(=O)(=O)NNC(=O)Nc2cccc(F)c2)c(C)c1` here?
Its inhibition is -7.92% (inactive).

Which inhibition does the source give for `CC(=O)Nc1ccc(S(=O)(=O)NNC(=O)COc2cccc(C)c2)cc1` here?
The inhibition was 9.44% (inactive).

With `Cc1ccc(S(=O)(=O)NNC(=O)C(=O)NNS(=O)(=O)c2ccc(C)cc2)cc1` as the molecule, how does the inhibition read?
Its inhibition is -7.52% (inactive).

With `CCOC(=O)N1CCN(Cc2nc3cc(NC(=O)c4cccs4)ccc3n2C)CC1` as the molecule, how does the inhibition read?
Its inhibition is -16.8% (inactive).

For `COc1cc(CNn2cn[nH]c2=S)ccc1OCC(=O)NC(C)(C)C`, which inhibition is on record?
Its inhibition is -5.11% (inactive).

For `CC(=O)N1CN2CN(C(C)=O)CC(C(=O)c3ccc([N+](=O)[O-])cc3)(C2)C1`, which inhibition is on record?
Its inhibition is 5.88% (inactive).

— PubChem BioAssay AID1850 (Southern Research Specialized Biocontainment Screening …, 2009)
